Reference: PubChem BioAssay (Tox21)
Where “and” joins values, the source holds several entries; their conditions need not be identical. Equal entries are not always repeated. Inconclusive results are not listed. Calls of active or inactive are those of the source. The call rests on the fitted dose curve; in most records, active means well fitted curve in the direction sought with a large enough effect in the repeat runs; inconclusive means weak or mixed curves; inactive means no such curve, though single readings can be large; an effect the other way counts as inactive or inconclusive.

What was measured:
[1] = Human pregnane X receptor (PXR) small molecule agonists, qHTS cell viability counter screen (AID 1346977); further: nearly all actives have a fitted effect of over 50% in size; further: potency means the concentration at half of the fitted maximal effect
Method in brief: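 PXR-Luc HepG2 cells in medium with 5% charcoal-stripped FBS were pre-incubated 5hr, then exposed to compounds for 24hr at 37C. Viability was read in the same wells by CellTiter-Fluor fluorescence, reagent added after 23hr with a 1hr incubation.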

[2] = Caspase-3/7 induction in HepG2 cells by small molecules, qHTS assay (AID 1346978); further: nearly all actives have a fitted effect of over 15% in size; further: potency means the concentration at half of the fitted maximal effect
Method in brief: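 Caspase-3/7 induction was measured by Caspase-Glo 3/7 luminescence (30 min, room temperature) after a 17 hr compound exposure of wild-type HepG2 cells seeded at 2,000 per well and pre-incubated 5 hr.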

[3] = Caspase-3/7 induction in CHO-K1 cells by small molecules, qHTS assay (AID 1346980); further: nearly all actives have a fitted effect of over 15% in size
Method in brief: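 Luminescent Caspase-Glo 3/7 read (30min, room temperature) quantified apoptosis induction. Cells were wild-type CHO-K1, treated with compound for 17hr at 37 C and 5% CO2.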

[4] = Caspase-3/7 induction in HepG2 cells by small molecules, qHTS cell viability counter screen (AID 1346981); further: nearly all actives have a fitted effect of over 30% in size; further: potency means the concentration at half of the fitted maximal effect
Method in brief: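 Steps: seed 2,000 HepG2 cells per well; incubate 5 hr at 37 C; pin-add compounds in DMSO; incubate 16 hr; add CellTiter-Fluor; after 1 hr at 37 C and 5% CO2, read fluorescence.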

[5] = molecular target: Cytochrome P450 2D6 (Homo sapiens) (UniProt P10635); assay: Cytochrome P450 Family 2 Subfamily D Member 6 (CYP2D6) small molecule antagonists: luciferase reporter qHTS assay (AID 1671196); further: nearly all actives have a fitted effect of over 50% in size; further: potency means the concentration at half of the fitted maximal effect
Chain of Cytochrome P450 2D6 (Homo sapiens) (P10635 whole entry, looked up): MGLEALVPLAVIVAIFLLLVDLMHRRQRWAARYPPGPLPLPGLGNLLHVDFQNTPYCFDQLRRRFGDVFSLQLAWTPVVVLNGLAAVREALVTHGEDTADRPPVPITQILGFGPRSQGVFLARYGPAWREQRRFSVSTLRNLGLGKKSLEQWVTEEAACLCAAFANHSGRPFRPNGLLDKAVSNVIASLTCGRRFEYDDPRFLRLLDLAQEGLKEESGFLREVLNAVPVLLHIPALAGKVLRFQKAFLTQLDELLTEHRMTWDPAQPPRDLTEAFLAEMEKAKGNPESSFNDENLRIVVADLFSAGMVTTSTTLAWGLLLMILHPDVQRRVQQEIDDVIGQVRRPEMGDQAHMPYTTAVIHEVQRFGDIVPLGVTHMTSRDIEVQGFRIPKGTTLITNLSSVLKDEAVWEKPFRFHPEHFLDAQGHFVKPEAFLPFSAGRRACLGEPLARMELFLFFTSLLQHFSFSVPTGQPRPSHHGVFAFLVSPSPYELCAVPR
Method in brief: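 P450-Glo format: CYP2D6 converts a proluciferin substrate to luciferin in an NADPH-driven reaction lasting 1 h at room temperature. Light output, proportional to CYP2D6 activity, reflects interference by test chemicals.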

[6] = molecular target: Cytochrome P450 2C9 (Homo sapiens) (UniProt P11712); assay: Cytochrome P450 Family 2 Subfamily C Member 9 (CYP2C9) small molecule antagonists: luciferase reporter qHTS assay (AID 1671198); further: nearly all actives have a fitted effect of over 50% in size; further: potency means the concentration at half of the fitted maximal effect
Chain of Cytochrome P450 2C9 (Homo sapiens) (P11712 whole entry, looked up): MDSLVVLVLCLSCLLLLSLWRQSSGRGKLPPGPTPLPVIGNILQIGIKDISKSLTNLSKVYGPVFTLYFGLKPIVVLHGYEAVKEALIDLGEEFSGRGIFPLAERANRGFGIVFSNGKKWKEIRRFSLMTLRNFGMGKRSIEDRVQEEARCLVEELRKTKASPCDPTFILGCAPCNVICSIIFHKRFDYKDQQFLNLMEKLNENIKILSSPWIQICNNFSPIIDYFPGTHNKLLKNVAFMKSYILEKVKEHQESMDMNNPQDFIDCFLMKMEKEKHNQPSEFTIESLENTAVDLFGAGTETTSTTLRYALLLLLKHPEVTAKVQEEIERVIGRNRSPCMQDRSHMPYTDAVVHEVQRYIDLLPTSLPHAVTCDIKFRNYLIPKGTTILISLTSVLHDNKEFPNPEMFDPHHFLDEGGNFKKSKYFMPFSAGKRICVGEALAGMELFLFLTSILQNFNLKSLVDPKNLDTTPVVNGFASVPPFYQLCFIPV
Method in brief: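 Enzyme-substrate mix preincubated with compound 10 min at room temperature; reaction started with NADPH regeneration solution, 1 h 37C. Luminescent luciferin product read after 20 min detection reagent.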

[7] = molecular target: Voltage-gated inwardly rectifying potassium channel KCNH2 (Homo sapiens) (UniProt Q12809); assay: Human Ether-a-go-go-Related Gene (hERG) channel small molecule antagonists: fluorescence cell-based qHTS assay (AID 1671200);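 further: hERG-expressing U2OS cells given a thallium stimulus after FluxOR II dye loading; series mostly up to about 77 µM; nearly all actives have a fitted effect of over 50% in size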
Chain of Voltage-gated inwardly rectifying potassium channel KCNH2 (Homo sapiens) (Q12809 whole entry, looked up): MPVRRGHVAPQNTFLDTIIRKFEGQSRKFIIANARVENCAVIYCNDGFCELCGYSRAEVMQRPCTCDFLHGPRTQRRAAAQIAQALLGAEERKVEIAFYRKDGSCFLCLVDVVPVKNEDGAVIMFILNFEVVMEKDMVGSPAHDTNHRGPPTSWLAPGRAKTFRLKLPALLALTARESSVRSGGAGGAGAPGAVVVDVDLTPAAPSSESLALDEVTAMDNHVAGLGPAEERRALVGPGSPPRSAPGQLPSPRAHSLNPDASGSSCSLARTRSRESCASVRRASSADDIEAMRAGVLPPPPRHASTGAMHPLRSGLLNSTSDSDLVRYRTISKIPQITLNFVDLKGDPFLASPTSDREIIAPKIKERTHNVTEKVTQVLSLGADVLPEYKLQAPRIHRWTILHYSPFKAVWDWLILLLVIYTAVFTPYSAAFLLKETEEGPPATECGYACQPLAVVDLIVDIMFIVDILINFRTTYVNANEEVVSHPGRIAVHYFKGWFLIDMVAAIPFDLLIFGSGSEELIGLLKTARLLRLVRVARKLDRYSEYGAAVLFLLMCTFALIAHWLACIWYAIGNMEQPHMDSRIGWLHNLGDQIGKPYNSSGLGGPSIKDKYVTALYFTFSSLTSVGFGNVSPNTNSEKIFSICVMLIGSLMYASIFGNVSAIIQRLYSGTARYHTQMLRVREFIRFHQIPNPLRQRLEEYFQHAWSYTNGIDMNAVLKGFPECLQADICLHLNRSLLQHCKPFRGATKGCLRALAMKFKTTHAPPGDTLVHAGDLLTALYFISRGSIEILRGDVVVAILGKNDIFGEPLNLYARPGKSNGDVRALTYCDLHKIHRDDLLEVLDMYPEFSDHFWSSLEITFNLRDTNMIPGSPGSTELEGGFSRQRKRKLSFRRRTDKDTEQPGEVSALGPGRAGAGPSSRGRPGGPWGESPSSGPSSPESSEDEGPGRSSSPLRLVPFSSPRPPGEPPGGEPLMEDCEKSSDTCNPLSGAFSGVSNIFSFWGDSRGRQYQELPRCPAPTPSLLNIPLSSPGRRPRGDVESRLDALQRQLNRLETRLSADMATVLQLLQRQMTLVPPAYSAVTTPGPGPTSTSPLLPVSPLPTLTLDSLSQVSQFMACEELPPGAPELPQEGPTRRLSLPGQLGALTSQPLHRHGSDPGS
Method in brief: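 U2OS cells expressing the channel were plated at 1000 cells/well, incubated overnight at 37 C, then loaded with FluxOR II thallium-sensitive dye for 1 h at room temperature in the dark, with a further 10 min at room temperature before stimulation.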

[8] = molecular target: Cytochrome P450 3A4 (Homo sapiens) (UniProt P08684); assay: Cytochrome P450 Family 3 Subfamily A Member 4 (CYP3A4) small molecule antagonists: luciferase reporter qHTS assay (AID 1671201); further: nearly all actives have a fitted effect of over 50% in size; further: potency means the concentration at half of the fitted maximal effect
Chain of Cytochrome P450 3A4 (Homo sapiens) (P08684 whole entry, looked up): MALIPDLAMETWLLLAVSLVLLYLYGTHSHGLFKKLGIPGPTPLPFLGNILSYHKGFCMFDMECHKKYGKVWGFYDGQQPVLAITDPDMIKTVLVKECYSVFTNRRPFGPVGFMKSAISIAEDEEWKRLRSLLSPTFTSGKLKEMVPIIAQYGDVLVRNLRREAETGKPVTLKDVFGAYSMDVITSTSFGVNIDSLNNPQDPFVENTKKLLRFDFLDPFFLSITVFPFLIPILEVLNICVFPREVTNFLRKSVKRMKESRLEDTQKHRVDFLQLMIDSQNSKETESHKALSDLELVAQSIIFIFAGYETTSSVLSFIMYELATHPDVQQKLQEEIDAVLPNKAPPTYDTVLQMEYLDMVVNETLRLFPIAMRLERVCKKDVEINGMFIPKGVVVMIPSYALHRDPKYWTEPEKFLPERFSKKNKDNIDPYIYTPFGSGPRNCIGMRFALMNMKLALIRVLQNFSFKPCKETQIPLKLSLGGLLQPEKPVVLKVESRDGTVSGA
Method in brief: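 P450-Glo CYP3A4 system with proluciferin substrate; compounds preincubated 10 min RT with enzyme-substrate mix, then NADPH regeneration added for 1 h RT. Detection reagent 20 min, luminescence read as relative luminescence units.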

[9] = Caspase-3/7 induction in CHO-K1 cells by small molecules, qHTS cell viability counter screen (AID 1346979); further: nearly all actives have a fitted effect of over 35% in size; further: potency means the concentration at half of the fitted maximal effect
Method in brief: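 Wild-type CHO-K1 cells were seeded at 1,500 per well, rested 5hr at 37 C, then exposed to compounds in DMSO. After 16hr, CellTiter-Fluor reagent was added and fluorescence read 1hr later as the viability measure.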

[10] = molecular target: Nuclear receptor subfamily 1 group I member 2 (Homo sapiens) (UniProt O75469); assay: Human pregnane X receptor (PXR) small molecule agonists, qHTS assay (AID 1346982); further: nearly all actives have a fitted effect of over 35% in size; further: potency means the concentration at half of the fitted maximal effect
Chain of Nuclear receptor subfamily 1 group I member 2 (Homo sapiens) (O75469 whole entry, looked up): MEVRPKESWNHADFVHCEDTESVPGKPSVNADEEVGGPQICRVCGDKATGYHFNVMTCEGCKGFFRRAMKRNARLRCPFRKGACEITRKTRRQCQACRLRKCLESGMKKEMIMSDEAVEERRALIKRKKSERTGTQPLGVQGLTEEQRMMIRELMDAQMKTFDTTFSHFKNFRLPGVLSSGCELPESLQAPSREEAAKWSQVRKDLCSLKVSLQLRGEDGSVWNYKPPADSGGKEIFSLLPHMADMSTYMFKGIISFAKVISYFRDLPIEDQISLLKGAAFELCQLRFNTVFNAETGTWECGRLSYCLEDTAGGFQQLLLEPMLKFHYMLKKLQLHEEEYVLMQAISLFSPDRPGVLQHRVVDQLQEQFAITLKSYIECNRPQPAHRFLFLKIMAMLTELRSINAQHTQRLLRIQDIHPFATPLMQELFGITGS
Method in brief: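 Agonist mode qHTS: PXR-Luc HepG2 cells plated 5 hr before DMSO-dissolved compounds were pinned in, cultured 24 hr at 37 C, 5% CO2; ONE-Glo luminescence readout.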

[11] = molecular target: Cytochrome P450 2C19 (Homo sapiens) (UniProt P33261); assay: Cytochrome P450 Family 2 Subfamily C Member 19 (CYP2C19) small molecule antagonists: luciferase reporter qHTS assay (AID 1671197); further: nearly all actives have a fitted effect of over 65% in size; further: potency means the concentration at half of the fitted maximal effect
Chain of Cytochrome P450 2C19 (Homo sapiens) (P33261 whole entry, looked up): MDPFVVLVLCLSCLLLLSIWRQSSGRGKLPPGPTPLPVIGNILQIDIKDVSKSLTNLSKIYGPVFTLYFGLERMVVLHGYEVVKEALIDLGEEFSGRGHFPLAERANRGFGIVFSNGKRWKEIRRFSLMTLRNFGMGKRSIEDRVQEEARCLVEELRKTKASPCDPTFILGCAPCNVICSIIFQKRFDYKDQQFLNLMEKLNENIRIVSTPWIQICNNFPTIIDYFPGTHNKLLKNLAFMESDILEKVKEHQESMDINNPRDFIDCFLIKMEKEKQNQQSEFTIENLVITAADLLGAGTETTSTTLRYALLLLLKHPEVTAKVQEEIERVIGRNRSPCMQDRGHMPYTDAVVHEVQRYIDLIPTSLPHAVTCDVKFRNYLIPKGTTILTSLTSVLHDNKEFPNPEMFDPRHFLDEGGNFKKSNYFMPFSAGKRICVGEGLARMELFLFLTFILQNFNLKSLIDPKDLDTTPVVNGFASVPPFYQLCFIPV
Method in brief: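 Light output is proportional to CYP2C19 activity: proluciferin substrate is converted to luciferin, then detected by a luciferin detection reagent that also stops the 1 h, 37C NADPH-driven reaction. Ketoconazole serves as positive control.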

[12] = molecular target: Cytochrome P450 1A2 (Homo sapiens) (UniProt P05177); assay: Cytochrome P450 Family 1 Subfamily A Member 2 (CYP1A2) small molecule antagonists: luciferase reporter qHTS assay (AID 1671199); further: nearly all actives have a fitted effect of over 50% in size; further: potency means the concentration at half of the fitted maximal effect
Chain of Cytochrome P450 1A2 (Homo sapiens) (P05177 whole entry, looked up): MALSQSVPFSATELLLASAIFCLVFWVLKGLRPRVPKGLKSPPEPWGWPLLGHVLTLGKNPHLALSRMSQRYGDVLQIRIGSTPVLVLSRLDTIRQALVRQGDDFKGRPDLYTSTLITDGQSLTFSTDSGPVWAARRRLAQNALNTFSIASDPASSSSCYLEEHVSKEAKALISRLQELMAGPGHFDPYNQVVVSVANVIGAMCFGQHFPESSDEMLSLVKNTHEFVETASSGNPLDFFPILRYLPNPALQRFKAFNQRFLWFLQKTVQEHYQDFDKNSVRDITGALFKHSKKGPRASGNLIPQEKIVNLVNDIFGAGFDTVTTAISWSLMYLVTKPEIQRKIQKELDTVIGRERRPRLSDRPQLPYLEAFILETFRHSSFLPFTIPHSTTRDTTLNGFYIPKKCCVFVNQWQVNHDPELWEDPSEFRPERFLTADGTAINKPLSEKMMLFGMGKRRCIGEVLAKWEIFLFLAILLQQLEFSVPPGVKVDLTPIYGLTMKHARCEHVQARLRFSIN
Method in brief: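 Inhibition of CYP1A2 conversion of proluciferin to luciferin, detected by luminescence. Reaction run 1 h at room temperature with NADPH regeneration after brief compound preincubation.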

[13] = molecular target: Nuclear receptor subfamily 1 group I member 2 (Rattus norvegicus) (UniProt Q9R1A7); assay: Rat pregnane X receptor (rPXR) activation by small molecules, qHTS assay (AID 1346983); conditions: rPXR luciferase reporter cells, One-Glo luminescence, 24 h; max activation: active compounds read high; further: nearly all actives have a fitted effect of over 20% in size; further: potency means the concentration at half of the fitted maximal effect
Chain of Nuclear receptor subfamily 1 group I member 2 (Rattus norvegicus) (Q9R1A7 whole entry, looked up): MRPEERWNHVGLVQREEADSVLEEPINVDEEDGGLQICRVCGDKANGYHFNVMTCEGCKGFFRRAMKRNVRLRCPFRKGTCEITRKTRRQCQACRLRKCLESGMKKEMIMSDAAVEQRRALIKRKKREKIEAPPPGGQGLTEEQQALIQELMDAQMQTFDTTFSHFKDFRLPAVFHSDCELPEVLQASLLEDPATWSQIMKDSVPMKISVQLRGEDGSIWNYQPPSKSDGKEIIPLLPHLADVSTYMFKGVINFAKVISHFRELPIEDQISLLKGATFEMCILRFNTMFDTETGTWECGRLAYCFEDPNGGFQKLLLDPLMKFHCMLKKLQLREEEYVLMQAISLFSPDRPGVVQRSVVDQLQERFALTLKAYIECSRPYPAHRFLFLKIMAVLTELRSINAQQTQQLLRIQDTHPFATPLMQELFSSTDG
Method in brief: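 Luminescent readout (One-Glo luciferase, 30 min room temperature) followed 24 hr compound treatment at 37 C of rPXR cells plated 2,000 per well and preincubated 5hr; qHTS format with compounds delivered in DMSO.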

[14] = molecular target: Nuclear receptor subfamily 1 group I member 2 (Homo sapiens) (UniProt O75469); assay: CYP3A4 induction through human pregnane X receptor (PXR) by small molecules, qHTS assay (AID 1346984); further: nearly all actives have a fitted effect of over 40% in size; further: potency means the concentration at half of the fitted maximal effect
Method in brief: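 Steps: seed DPX-2 cells, 5 hr at 37C; pin-transfer compounds; 24 hr at 37C; add Luciferin-IPA (3uM final), 3 hr at 37C; add One-Glo, 30 min RT; read luminescence.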

[15] = molecular target: Nuclear receptor subfamily 1 group I member 2 (Homo sapiens) (UniProt O75469); assay: Human pregnane X receptor (PXR) activation by small molecules, qHTS assay (AID 1346985); further: nearly all actives have a fitted effect of over 40% in size; further: potency means the concentration at half of the fitted maximal effect
Method in brief: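 DPX-2 cells (HepG2 co-transfected with a PXR response element and a CYP3A4-promoter luciferase construct) were seeded at 2,000 per well, rested 5 hr at 37C, then exposed to DMSO-dissolved compounds for 24 hr. Activation was read as luciferase luminescence.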
On the % scale 0 is the no-effect control and ±100 the full control effect.

CCCc1c(OCCCOc2ccc(OCC(=O)O)cc2)ccc(C(C)=O)c1O
inactive: Potency [1] | Potency [2] | outcome [3] | Potency [4] | Potency [5] | Potency [7] | Potency [8]
active: Potency [6] 8.94 µM

CCCCOC(=O)CCS
active: Potency [6] 63.3 µM
inactive: Potency [1] | Potency [2] | Potency [9] | outcome [3] | Potency [10] | Potency [7] | Potency [8]

Nc1ccc(S(=O)(=O)O)c(N)c1
inactive: Potency [1] | Potency [2] | Potency [10] | Potency [6] | Potency [7] | Potency [8]
active: Potency [11] 31.7 µM | Potency [12] 22.4 µM

CC(CCO)CCc1ccccc1 (stereo not drawn)
inactive: Potency [1] | Potency [2] | Potency [9] | outcome [3] | Potency [10] | Potency [5] | Potency [7] | Potency [8]
active: Potency [11] 7.96 µM | Potency [6] 35.6 µM | Potency [12] 22.4 µM

CCCCC(=O)O[C@]1(C(=O)CO)[C@@H](C)C[C@H]2[C@@H]3CCC4=CC(=O)C=C[C@]4(C)[C@@]3(F)[C@@H](O)C[C@@]21C
inactive: Potency [1] | Potency [2] | outcome [3] | Potency [12] | Potency [7]
active: Potency [10] 34.4 µM | Potency [5] 35.6 µM | Potency [11] 79.6 µM | Potency [6] 35.6 µM

C/C=C(\C)C(=O)OCCC(C)CCC=C(C)C (stereo not drawn)
active: Potency [11] 20 µM | Potency [6] 39.9 µM | Potency [8] 20 µM
inactive: Potency [1] | Potency [2] | Potency [9] | Potency [4] | Potency [10] | Potency [5] | Potency [7]

O=C(/C=C/c1ccccc1)OCCCc1ccccc1
active: Potency [11] 39.9 µM | Potency [6] 22.4 µM | Potency [12] 12.6 µM
inactive: Potency [1] | Potency [2] | Potency [9] | Potency [4] | Potency [10] | Potency [8]

CC(C)CCCCCCOC(=O)CCCCC(=O)OCCCCCCC(C)C
inactive: Potency [1] | Potency [2] | Potency [9] | Potency [4] | Potency [10] | Potency [5] | Potency [11] | Potency [7] | Potency [8]
active: Potency [12] 35.6 µM

CCCCC1C(=O)N(c2ccccc2)N(c2ccc(O)cc2)C1=O (stereo not drawn)
active: Potency [1] 26.6 µM | Potency [9] 3.76 µM | Potency [4] 29.8 µM | Potency [10] 11.9 µM | Potency [11] 17.4 µM | Potency [6] 9.77 µM
inactive: Potency [2] | max activation [13] 1.09% | Potency [14] | Potency [15] | Potency [12] | Potency [7]

NC(=O)N(O)[C@@H]1COc2cc(OCc3ccccc3)ccc21
inactive: Potency [2] | outcome [3] | Potency [4] | Potency [7]
active: Potency [9] 24.3 µM | Potency [10] 12.2 µM | Potency [5] 10 µM | Potency [11] 5.03 µM | Potency [6] 7.96 µM | Potency [12] 5.03 µM | Potency [8] 2.52 µM

COCc1c(C(C)C)nc(C(C)C)c(/C=C/[C@@H](O)C[C@@H](O)CC(=O)O)c1-c1ccc(F)cc1
active: Potency [2] 2.11 µM and 958 nM | Potency [10] 15 µM and 10.8 µM | Potency [13] 11.2 µM | Potency [14] 3.16 µM | Potency [15] 3.55 µM | Potency [6] 35.2 µM | Potency [12] 30.9 µM
inactive: Potency [1] | outcome [3] | Potency [11] | Potency [7]

COc1ccc([C@@H]2Sc3ccccc3NC(=O)[C@@H]2O)cc1
active: Potency [11] 21.9 µM | Potency [6] 17.4 µM
inactive: Potency [1] | Potency [2] | Potency [9] | outcome [3] | Potency [10] | Potency [7] | Potency [8]

C[C@@H]1C[C@H]2[C@@H]3CCC4=CC(=O)C=C[C@]4(C)[C@@]3(F)[C@@H](O)C[C@]2(C)[C@@]1(O)C(=O)CO
inactive: Potency [1] | Potency [2] | Potency [9] | outcome [3] | Potency [4] | Potency [7]

CCCC1C(CC)=CC(CC)=CN1c1ccccc1 (stereo not drawn)
active: Potency [10] 24.3 µM | Potency [5] 20 µM | Potency [11] 2 µM | Potency [6] 17.8 µM | Potency [12] 11.2 µM | Potency [8] 31.7 µM
inactive: Potency [1] | Potency [2]

O=C(NCCCN1CCOCC1)c1ccc(Cl)cc1
inactive: Potency [1] | Potency [2] | outcome [3] | Potency [4] | Potency [10] | max activation [13] 4.03% | Potency [14] | Potency [15] | Potency [11] | Potency [6] | Potency [12] | Potency [7] | Potency [8]
active: Potency [5] 2.45 µM

CC1=CC(O)CC(C)(C)C1 (stereo not drawn)
inactive: Potency [1] | Potency [2] | outcome [3] | Potency [4] | Potency [10] | Potency [5] | Potency [11] | Potency [6] | Potency [12] | Potency [7] | Potency [8]

CC(=O)CC(c1ccc([N+](=O)[O-])cc1)c1c(O)c2ccccc2oc1=O (stereo not drawn)
inactive: Potency [1] | Potency [2] | outcome [3] | Potency [4] | Potency [10] | max activation [13] -1.52% | Potency [14] | Potency [15] | Potency [12] | Potency [7] | Potency [8]
active: Potency [11] 8.71 µM | Potency [6] 2.45 µM
